Results on 93 compounds are retold here after PubChem BioAssay AID1626 (SRMLSC, 2009).

Structures are written as SMILES. About 2,000 (0.91%) of roughly 220,000 compounds were called active. About 2% were inconclusive and are not listed. Only a sample is shown. Entries with a potency or affinity are not part of this list. Unmarked numbers belong to inactive results. No stated cut-off is given here; in the data, inconclusive means inhibition above about 80% without an active follow-up result; inactive means below that; test concentration not stated here.

A short description of this experiment: M. tuberculosis H37Rv growth inhibitors, H37Rv strain (AID 1626).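 Further: bacteria incubated seven days before Alamar blue readout; 0% = bacteria only wells and 100% = bacteria with antibiotic wells.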 The settings on record: hits give high values, concentration not given here.
As for `O=C(NCCC(=O)N1CCOCCOCCOCCOCC1)OCc1ccccc1`, the inhibition was -3.39%.

For `CCOC(=O)N1CCN(C(=O)c2ccc3nc4ccc(Cl)cc4c(=O)n3c2)CC1`, the inhibition is 2.6%.

Take `NS(=O)(=O)c1ccc(CNC(=O)c2cc(-c3ccccn3)nc3ccc(Cl)cc23)cc1`: the inhibition was 8.36%.

Consider `CCNC(=O)CN1C(=O)NC(Cc2ccccc2)(Cc2ccccc2)C1=O`, for which the inhibition was -0.94%.

In the case of `COc1ccc(NC(=O)Nc2ccc(F)cc2F)cc1`, the inhibition was 10.7%.

Take `COc1ccc(CN2C(=O)CS/C2=N/N=C/c2ccccc2)cc1`: the inhibition is -0.88%.

Turning to `CCNC(=S)N(Cc1c(C)noc1C)c1ccccc1`, the inhibition was -11.8%.

Turning to `CCOc1cc(/C=N/NC(=O)CSc2nncn2C)ccc1OCc1cccc(C)c1`, the inhibition was 5.11%.

On to `COc1cccc(C2C3=C(N=c4s/c(=C\c5ccc(O)cc5)c(=O)n42)c2ccccc2CC3)c1OC` (stereo not drawn), for which the inhibition is 6.52%.

As to `COc1ccccc1C1C2=C(N=c3s/c(=C/c4cccc(OCC(=O)O)c4)c(=O)n31)c1ccccc1CC2` (stereo not drawn), the inhibition was -4.54%.

Consider `COc1ccc(/C=c2/sc3n(c2=O)C(c2ccccc2OC)C2=C(N=3)c3ccccc3CC2)cc1O` (stereo not drawn), for which the inhibition is 16.2%.

With `COc1cccc(C2C3=C(N=c4s/c(=C\c5ccccc5O)c(=O)n42)c2ccccc2CC3)c1OC` (stereo not drawn), the inhibition was 5.15%.

Turning to `CCOc1ccc(NC(=O)Nc2ccc(Br)cn2)cc1`, the inhibition is 0.855%.

In the case of `CCOC(=O)N1CCN(C(=O)c2ccccc2NC(=O)c2ccc(F)cc2)CC1`, the inhibition was 22.6%.

Regarding `COc1ccc(C2/C=C\CN(C(=O)Oc3ccccc3)CC(=O)N2Cc2ccc(F)cc2)cc1` (stereo not drawn), the inhibition is 0.77%.

As for `CC(NC(=O)Cn1c(NCCO)nc2ccccc21)C1CC2CCC1C2` (stereo not drawn), the inhibition was -0.5%.

Consider `O=C1C(NS(=O)(=O)c2cccs2)=C(N2CCN(c3ccccc3)CC2)C(=O)c2ccccc21`, for which the inhibition was 6.53%.

As for `O=C1C(NS(=O)(=O)c2cccs2)=C(N2CCN(c3cccc(Cl)c3)CC2)C(=O)c2ccccc21`, the inhibition was 72.6%.

`COc1ccccc1N1C(=O)C2CC=CC(C)C2C1=O` (stereo not drawn): the inhibition is -9.33%.

As for `Cc1sc2nc(CN3CCOCC3)nc(Cl)c2c1C`, the inhibition is 1.93%.

Take `Cc1sc2nc(CN3CCOCC3)nc(N3CCOCC3)c2c1C`: the inhibition was -5.18%.

Consider `COC(=O)C1(C(F)(F)F)N=C2Sc3ccccc3N2C(N2CCOCC2)=N1` (stereo not drawn), for which the inhibition was -2.56%.

As to `N#Cc1ccc(-c2ccc(OCC(=O)NCCc3ccccc3)cc2)cc1`, the inhibition is 7.81%.

Turning to `COc1ccc(CCNC(=O)COc2ccc(-c3ccc(C#N)cc3)cc2)cc1`, the inhibition was -19.4%.

Take `CN(C)c1ccc(NC(=O)N2CCOCC2)cc1`: the inhibition was -3.81%.

Turning to `N#Cc1c(NC(=O)CN2C(=O)c3ccccc3C2=O)oc(-c2ccccc2)c1-c1ccccc1`, the inhibition was -4.11%.

Take `Cc1[nH]c2ccccc2c1C(=O)C(=O)NCC1CCCO1` (stereo not drawn): the inhibition was 7.05%.

For `Cc1ccc(-c2csc(-c3ccncc3)n2)cc1`, the inhibition was -6.57%.

Turning to `Brc1ccc(-c2csc(Nc3nc(-c4ccc(Br)cc4)cs3)n2)cc1`, the inhibition is 7.47%.

With `CCCOc1ccc(-c2nc(-c3ccc(N)cc3)cs2)cc1`, the inhibition was 1.99%.

Consider `Brc1ccc(-c2csc(-c3ccncc3)n2)cc1`, for which the inhibition was 40.3%.

`Cc1nc(N2CCN(c3ccccc3)CC2)[nH]c(=O)c1CCC(C)C`: the inhibition is 6.58%.

Consider `Nc1nc(SCC(=O)N2CCCc3ccccc32)n(-c2ccccc2)n1`, for which the inhibition is -0.56%.

Turning to `CCC1S/C(=N\S(=O)(=O)c2cccs2)N(C2CCCCC2)C1=O` (stereo not drawn), the inhibition is -5.04%.

Take `CC1(C)Cc2c(sc(NC(=O)Cc3ccccc3)c2C#N)CO1`: the inhibition is -0.57%.

As for `O=C(NC1CCCCC1)N(Cc1nc2ccccc2c(=O)[nH]1)C1CCCCC1`, the inhibition was 12.6%.

Take `Cc1cccc(Oc2nc(CN3CCOCC3)nc3sc4c(c23)CCCC4)c1`: the inhibition was 14%.

Consider `Cc1ccc(Oc2nc(CN3CCOCC3)nc3sc4c(c23)CCC(C)C4)cc1C` (stereo not drawn), for which the inhibition is 40.8%.

`O=C(Nc1ccc2c3c(cccc13)CC2)c1cccc([N+](=O)[O-])c1`: the inhibition is 2.05%.

For the compound `O=C(/C=C/c1ccccc1Cl)NCc1ccccc1`, the inhibition was -0.07%.

Regarding `CCC(CC)NC(=O)/C=C/c1ccccc1Cl`, the inhibition was -14.3%.

For `CC(Cc1ccccc1)NC(=O)/C=C/c1ccc(Cl)cc1` (stereo not drawn), the inhibition is -0.45%.

For the compound `COC(=O)[C@H](CC(C)C)NC(=O)NCc1ccc(Cl)cc1`, the inhibition was -2%.

Regarding `CCOC(=O)Nc1ccc2c(c1)nc(CN1CCOCC1)n2C`, the inhibition was -2.73%.

As for `CN(C)CCCN(C(=O)c1ccc2c(c1)CCCC2)c1nc2ccc(F)cc2s1`, the inhibition was 62.6%.

In the case of `Cc1ccc2nc(N(CCCN(C)C)C(=O)c3ccc(S(=O)(=O)N(C)C)cc3)sc2c1`, the inhibition is -7.66%.

On to `N#Cc1cnn2c1nc(N1CCOCC1)c1ccccc12`, for which the inhibition was 3.61%.

`O=C(O)c1ccc(/C=N/NC(=O)c2ccc(NS(=O)(=O)c3cccs3)cc2)cc1`: the inhibition is 7.29%.

`CN(C)CCNC(=S)Nc1ccc(Cl)cc1Cl`: the inhibition is 3.74%.

On to `CC(=O)/C(=C/N(C)C)C(=O)Nc1ccc(Cl)cc1Cl`, for which the inhibition was 5.27%.

For `Cc1cc(=O)n2nc(N3CCC(C(=O)N4CCN(C)CC4)CC3)sc2n1`, the inhibition is -6.22%.

For `CCN(CC)S(=O)(=O)c1ccc(C)c(NC(=O)Cn2cnc3cc([N+](=O)[O-])ccc3c2=O)c1`, the inhibition is -5.31%.

Consider `O=C(CSc1nnc(-c2ccccc2)o1)N1CCc2ccccc2C1`, for which the inhibition was 0.6%.

For `COc1ccc(-c2nnc(SCC(=O)N3CCc4ccccc4C3)o2)cc1`, the inhibition was 55.5%.

Regarding `COc1cccc(CNc2ccc(F)c(Cl)c2)c1OC`, the inhibition is 9.35%.

For `COc1ccc(NC(=O)C(OC)c2ccccc2)cc1Cl` (stereo not drawn), the inhibition is 4.82%.

On to `O=C(/C=C/c1ccc(Cl)cc1)NCc1ccco1`, for which the inhibition was -3.37%.

As for `CCn1c(SCC(=O)Nc2ccc(C)cc2)nc2nc3c(cc2c1=O)COC(C)(C)C3`, the inhibition was 11.8%.

`Nc1o[nH]c(=O)c1Cc1ccccc1`: the inhibition is -2.12%.

Consider `CCOC(=O)c1sc(NC(=O)CNCc2cccnc2)c(C(=O)OCC)c1C`, for which the inhibition is 0.97%.

Regarding `CCOC(=O)c1sc(NC(=O)CCN2C(=O)c3ccccc3C2=O)c(C(=O)OCC)c1C`, the inhibition was -2.12%.

On to `CC1CCN(CC(=O)NCc2ccco2)CC1`, for which the inhibition was -7.7%.

Turning to `COC(=O)c1sccc1NC(=O)COc1cccc(C)c1`, the inhibition is 0.14%.

Regarding `Cc1cc(CSc2ccccc2)ccc1NC(=O)c1ccc(CN2CCOCC2)cc1`, the inhibition was 7.66%.

For `NC(=O)c1ccc(NC(=O)c2ccc(CN3CCOCC3)cc2)cc1`, the inhibition was -7.24%.

In the case of `O=C(Nc1ccc(CN2CCOCC2)cc1)c1ccc(-c2cccc(Cl)c2)o1`, the inhibition was 8.55%.

With `O=C(NC(=S)Nc1ccc(CN2CCOCC2)cc1)c1ccc(-c2ccc(Br)cc2)o1`, the inhibition was 42.5%.

Take `CC(OC(=O)c1ccccc1Oc1ccccc1)C(=O)NC1CC1` (stereo not drawn): the inhibition was 4.72%.

For `O=S(=O)(Nc1nc2ccccc2nc1-[n+]1ccccc1)c1ccc(Cl)cc1`, the inhibition was -0.65%.

Consider `Nc1cc2c3c(cccc3c1)C(=O)N(CCN1CCCC1)C2=O`, for which the inhibition was 18.6%.

In the case of `O=C1c2cccc3cc([N+](=O)[O-])cc(c23)C(=O)N1c1ccccc1O`, the inhibition is 6.45%.

Take `Cc1nn(-c2ccccc2)c(Cl)c1C(=O)NCC(=O)O`: the inhibition was 4.16%.

Regarding `Fc1cccc(-n2ncc(-c3nnnn3-c3ccccc3)c2C(F)(F)F)c1`, the inhibition was -6.57%.

`CC(=O)OCCCNc1cc(Sc2ccc(C)cc2)c2nonc2c1[N+](=O)[O-]`: the inhibition was 13.8%.

Take `O=[N+]([O-])c1c(NCCCO)cc(SCc2ccco2)c2nonc12`: the inhibition was 74.7%.

On to `O=[N+]([O-])c1c(NCCCO)cc(Sc2ccc(Cl)cc2)c2nonc12`, for which the inhibition was 53.5%.

In the case of `O=[N+]([O-])c1c(NCc2ccco2)ccc2nonc12`, the inhibition is -3.46%.

As to `CCC(=O)OCCNc1cc(Sc2nc3ccccc3[nH]2)c2nonc2c1[N+](=O)[O-]`, the inhibition is 42.4%.

Turning to `CC(=O)OCCNc1cc(Sc2nc3ccccc3[nH]2)c2nonc2c1[N+](=O)[O-]`, the inhibition was -3.19%.

As to `CC(=O)OCCCNc1cc(Sc2ccc(Cl)cc2)c2nonc2c1[N+](=O)[O-]`, the inhibition is 8.58%.

Regarding `N/C(=N\OC(=O)COc1ccccc1Cl)c1ccc(Cl)cc1`, the inhibition is 7.15%.

On to `COc1cc2c(cc1OC)CN(C(=O)CSc1nc(N)c(C#N)cc1C#N)CC2`, for which the inhibition was -0.19%.

For the compound `CCN(CC)CCN(C(=O)c1ccc(Br)s1)c1nc2cc3c(cc2s1)OCO3`, the inhibition is 4.27%.

As to `CCCCNC(=O)CCCCC(=O)N/N=C/c1ccccc1Cl`, the inhibition is -1.94%.

Regarding `COc1ccc(O)c(C2=Nc3ccccc3N=C(c3ccco3)C2)c1`, the inhibition was 6.13%.

In the case of `COc1ccc(NC(=O)NC2CCCCC2C)cc1` (stereo not drawn), the inhibition is 0.36%.

With `COc1ccc(C2(C(=O)N3CCCC3)CCOCC2)cc1OC`, the inhibition is -12.9%.

Turning to `CCN(CC)CCC(c1ccc(N(C)C)cc1)c1c(OC)cc(OC)c2c(-c3ccccc3)cc(=O)oc12` (stereo not drawn), the inhibition was 14.1%.

As to `COc1cc(OC)c2ccc(=O)oc2c1C(CCN1CCCC(C)C1)c1ccc2c(c1)OCO2` (stereo not drawn), the inhibition was -5.64%.

Take `COc1cc(OC)c2c(-c3ccccc3)cc(=O)oc2c1C(CCN1CCCC1)c1ccc2c(c1)OCO2` (stereo not drawn): the inhibition is 77%.

On to `CCN(CC)C(=O)CC(c1ccc2c(c1)OCO2)c1c(OC)cc(OC)c2c(-c3ccccc3)cc(=O)oc12` (stereo not drawn), for which the inhibition is -2.83%.

Take `COc1cc(OC)c2c(-c3ccccc3)cc(=O)oc2c1C(CC(=O)N1CCCC1)c1ccc2c(c1)OCO2` (stereo not drawn): the inhibition was 0.92%.

Turning to `COc1cc(OC)c2c(-c3ccccc3)cc(=O)oc2c1C(CC(=O)N1CCOCC1)c1ccc2c(c1)OCO2` (stereo not drawn), the inhibition is 0.96%.

Broadly, the inhibition is the change of the read-out against control, counted positive when it falls.
